Test [1] is described as follows: qHTS assay to identify small molecule antagonists of the glucocorticoid receptor (GR) signaling pathway - cell viability counter screen (AID 720693). Also: nearly all actives have a fitted effect of over 55% in size.
The nature of test [2]: qHTS assay for identifying genotoxic compounds that show differential cytotoxicity against isogenic chicken DT40 cell lines with known DNA damage response pathways - wild type cell line (AID 743012). Also: nearly all actives have a fitted effect of over 60% in size. Also: potency is read from the fitted curve at half-maximal effect. The method in brief:
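300 wt DT40 cells/well; cpd (DMSO) pintool-transferred after ~0.5 h at 37 C/5% CO2; 40 h incubation; CellTiter-Glo added, 30 min RT; luminescence read.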

Test [3] in a line: qHTS assay for identifying genotoxic compounds that show differential cytotoxicity against isogenic chicken DT40 cell lines with known DNA damage response pathways - Rev3 mutant cell line (AID 743014). Also: nearly all actives have a fitted effect of over 55% in size. Also: potency is read from the fitted curve at half-maximal effect.
A short description of test [4]: qHTS assay for identifying genotoxic compounds that show differential cytotoxicity against isogenic chicken DT40 cell lines with known DNA damage response pathways - Rad54/Ku70 mutant cell line (AID 743015). Also: nearly all actives have a fitted effect of over 60% in size. Also: potency is read from the fitted curve at half-maximal effect.
A short description of test [5]: qHTS assay to identify small molecule antagonists of the androgen receptor (AR) signaling pathway - cell viability counter screen (AID 743033; also: nearly all actives have a fitted effect of over 45% in size).
The nature of test [6]: qHTS assay to identify small molecule antagonists of the androgen receptor (AR) signaling pathway using the MDA cell line - cell viability counter screen (AID 743041; also: nearly all actives have a fitted effect of over 45% in size). Put shortly: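 Cytotoxicity counter screen: MDA-kb2 AR-luc cells, compound + R1881, 16 h, 37C, 0% CO2; CellTiter-Fluor added at 15.5 h, fluorescence read after 30 min.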
Test [7] can be described thus: qHTS assay to identify small molecule antagonists of the thyroid receptor (TR) signaling pathway - cell viability counter screen (AID 743064). Also: nearly all actives have a fitted effect of over 50% in size. Put shortly:
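Viability of T3-stimulated (1 nM final) GH3.TRE-Luc cells is measured by CellTiter-Fluor fluorescence after 23.5 h compound exposure at 37 °C plus 30 min reagent incubation.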

A short description of test [8]: qHTS assay to identify small molecule antagonists of the thyroid receptor (TR) signaling pathway (AID 743065). Also: nearly all actives have a fitted effect of over 55% in size. Also: potency is read from the fitted curve at half-maximal effect. The method in brief: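 GH3.TRE-Luc rat pituitary cells (two TREs driving luciferase) were dosed with compound, then stimulated with 1 nM T3 (final) for 23.5 h at 37 C. ONE-Glo luminescence was the read-out, with CellTiter-Fluor fluorescence as the cytotoxicity counter-screen.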

The subject of test [9] is thyroid hormone receptor (rat, GH3 cells). Nature of the test: qHTS assay to identify small molecule agonists of the thyroid receptor (TR) signaling pathway (AID 743066; calls by dose curve).
The target in test [10] is Estrogen receptor (Homo sapiens) (UniProt P03372). Nature of the test: qHTS assay to identify small molecule antagonists of the estrogen receptor alpha (ER-alpha) signaling pathway (AID 743069; active = well fitted curve in the direction sought with a large enough effect in the signal ratio in the repeat runs, not every such curve was filed as active; inconclusive = weak or mixed curves, or effect the other way; inactive = no such curve, though single readings can be large or run the other way; the % refers to the signal ratio). Put shortly:
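Beta-lactamase FRET fluorescence is read after 2 hr at room temperature with LiveBLAzer B/G substrate. Before that, ER-alpha-bla HEK293 cells sit 4 hr after plating, then receive compound plus 17beta-estradiol and incubate 18 hr at 37C.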

The nature of test [11]: qHTS assay to identify small molecule antagonists of the estrogen receptor alpha (ER-alpha) signaling pathway - cell viability counter screen (AID 743074; calls by dose curve;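 also: HEK293 cells carrying ER-alpha-UAS-bla reporter stimulated with 17beta-estradiol; nearly all actives have a fitted effect of over 45% in size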).
The target in test [12] is Estrogen receptor (Homo sapiens) (UniProt P03372). Nature of the test: qHTS assay to identify small molecule agonists of the estrogen receptor alpha (ER-alpha) signaling pathway (AID 743075; calls by dose curve;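 also: HEK293 GripTite cells with ER-alpha and UAS-driven beta-lactamase reporter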; also: potency is read from the fitted curve at half-maximal effect).
Test [13] has the same target. Nature of the test: qHTS assay to identify small molecule agonists of the estrogen receptor alpha (ER-alpha) signaling pathway using the BG1 cell line (AID 743079). Also: nearly all actives have a fitted effect of over 20% in size. Also: potency is read from the fitted curve at half-maximal effect.
Test [14] in a line: qHTS assay to identify small molecule antagonists of the estrogen receptor alpha (ER-alpha) signaling pathway using the BG1 cell line (AID 743080; calls by dose curve; also: series mostly up to about 70 µM; nearly all actives have a fitted effect of over 25% in size). Put shortly:
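Antagonist mode: compounds in DMSO were pinned onto BG1-Luc-4E2 cells alongside 17beta-estradiol agonist, incubated 21.5 h, and ERE-driven luciferase measured with ONE-Glo. Cytotoxicity was multiplexed using CellTiter-Fluor fluorescence.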

A short description of test [15]: qHTS assay to identify small molecule antagonists of the estrogen receptor alpha (ER-alpha) signaling pathway using the BG1 cell line - cell viability counter screen (AID 743081).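 Also: compound given together with 17beta-estradiol as the ER stimulus; series mostly up to about 70 µM; nearly all actives have a fitted effect of over 45% in size.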
The target in another test is Aromatase (Homo sapiens) (UniProt P11511). The test is described as follows: qHTS assay to identify aromatase inhibitors (AID 743083). Also: series mostly up to about 70 µM; nearly all actives have a fitted effect of over 55% in size.

Molecules are shown by their SMILES. Values joined by “and” are separate entries in the source; they are usually repeats but may differ in a detail not shown here. Identical values can stand only once. Active and inactive are the calls of the source. Unless noted, calls follow the shape of the dose curve; as a rule, active = well fitted curve in the direction sought with a large enough effect in the repeat runs; inconclusive = weak or mixed curves; inactive = no such curve, though single readings can be large; an effect the other way counts as inactive or inconclusive.

Sequence of Estrogen receptor (Homo sapiens) (P03372 whole entry, looked up): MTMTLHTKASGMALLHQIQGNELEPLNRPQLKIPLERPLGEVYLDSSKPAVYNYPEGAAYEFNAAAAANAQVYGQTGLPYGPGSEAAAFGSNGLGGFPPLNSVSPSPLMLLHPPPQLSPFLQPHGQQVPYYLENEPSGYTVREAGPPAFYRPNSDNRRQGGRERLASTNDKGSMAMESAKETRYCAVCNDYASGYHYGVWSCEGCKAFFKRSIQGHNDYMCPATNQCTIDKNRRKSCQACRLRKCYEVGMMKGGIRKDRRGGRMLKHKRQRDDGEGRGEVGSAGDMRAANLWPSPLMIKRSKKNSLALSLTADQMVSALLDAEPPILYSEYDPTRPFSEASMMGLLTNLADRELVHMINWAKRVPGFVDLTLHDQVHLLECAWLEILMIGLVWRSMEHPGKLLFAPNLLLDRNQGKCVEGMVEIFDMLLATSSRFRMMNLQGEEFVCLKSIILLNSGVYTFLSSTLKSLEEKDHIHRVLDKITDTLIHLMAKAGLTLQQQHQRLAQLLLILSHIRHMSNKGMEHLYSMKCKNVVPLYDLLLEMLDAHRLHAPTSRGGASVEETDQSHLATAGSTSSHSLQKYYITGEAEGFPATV
Sequence of Aromatase (Homo sapiens) (P11511 whole entry, looked up): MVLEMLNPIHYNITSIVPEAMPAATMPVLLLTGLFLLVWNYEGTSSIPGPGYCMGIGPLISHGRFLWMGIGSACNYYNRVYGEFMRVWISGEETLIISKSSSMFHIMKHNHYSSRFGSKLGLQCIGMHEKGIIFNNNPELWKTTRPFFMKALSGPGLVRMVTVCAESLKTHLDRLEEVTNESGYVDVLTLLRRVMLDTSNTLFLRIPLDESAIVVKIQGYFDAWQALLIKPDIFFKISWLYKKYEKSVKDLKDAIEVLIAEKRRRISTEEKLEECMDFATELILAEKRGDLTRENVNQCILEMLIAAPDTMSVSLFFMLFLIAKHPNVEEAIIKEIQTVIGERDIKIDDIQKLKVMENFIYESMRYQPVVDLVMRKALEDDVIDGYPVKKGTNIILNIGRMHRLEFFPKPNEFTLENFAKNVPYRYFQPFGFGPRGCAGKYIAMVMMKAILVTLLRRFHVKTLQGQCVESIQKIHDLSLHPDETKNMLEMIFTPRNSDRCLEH

For the compound `CC(C)(C)CC(C)(C)N`, the result in [1], in test [5], in [11] and in [15] was inactive. In addition, the Potency result in [2], in test [3], in test [4], in test [6], in [7] and in test [8] was “inactive” each time. The Potency entry (in test [9]; in test [10]; in test [12]; in test [13]; in test [14]; with Aromatase (Homo sapiens)) was “inactive” throughout.
Turning to `COC(=O)CCCCCCCCC(=O)OC`, the outcome in test [1], in [5], in test [11] and in [15] was inactive. Moreover, the Potency entry in test [2], in test [3], in test [4], in [6], in [7] and in test [8] was “inactive” throughout. The Potency entry (in test [9]; in [10]; in test [12]; in test [13]; in test [14]; in the test with Aromatase (Homo sapiens)) was “inactive” each time.
Regarding `CCCC=O`, the call in [1], in test [5], in [11] and in test [15] was inactive. Also, the Potency entry in test [2], in test [3], in [4], in test [6], in test [7] and in test [8] was “inactive” each time. Besides, the Potency result (in [9]; with Aromatase (Homo sapiens)) was “inactive” throughout.
With `CCCCCCCCCCCCI`, the compound was classed as inactive in test [1], in [5], in [11] and in test [15]. Also, the Potency in test [2] is 54.7 µM (active); in [3] it was 7.73 µM (active); in [4] it was 27.4 µM (active). The Potency entry in [6], in test [7], in test [8] and in test [9] was “inactive” each time.
Take `CCOC(=O)[C@H](CCc1ccccc1)N[C@@H](C)C(=O)N1CCC[C@H]1C(=O)O`: the outcome in test [1], in [5], in test [11] and in test [15] was inactive. The Potency entry in test [2], in test [3], in test [4], in [6], in test [8] and in test [9] was “inactive” in each case. For the same compound, in the test with Aromatase (Homo sapiens), the Potency result was “inactive”.
As for `CC1=CC(=O)CCC1`, the result in [1], in test [5], in [11] and in test [15] was inactive. The Potency result in test [2], in test [3], in [4], in test [6], in test [8] and in [9] was “inactive” in each case. The Potency entry in the test with Aromatase (Homo sapiens) is “inactive”.
Turning to `Cc1ccccc1C(=O)O`, the compound was classed as inactive in [1], in test [5], in test [11] and in test [15]. The Potency entry in [2], in test [3], in test [4], in test [6], in [8] and in [9] was “inactive” in each case. Further, the Potency result with Aromatase (Homo sapiens) was “inactive”.
As to `CC(C)(O)C(=O)c1ccc(OCCO)cc1`, the call in test [1], in test [5] and in test [15] was inactive. Moreover, the Potency entry in [2], in test [3], in test [4], in test [6], in test [8] and in test [9] was “inactive” each time. For the same compound, the Potency result (in [10]; in test [12]; in test [13]; in test [14]; with Aromatase (Homo sapiens)) was “inactive” throughout.
For the compound `NC(=O)CCCCC1CCSS1` (centres undefined), the call in test [1], in test [5], in [11] and in test [15] was inactive. The Potency result in [2], in test [3], in test [4], in test [6], in test [8] and in test [9] was “inactive” throughout. Further, the Potency result (in test [14]; in the test with Aromatase (Homo sapiens)) was “inactive” throughout. In addition, the Potency in test [12] is 0.239 µM [inconclusive] (active); in test [13] it was 0.0266 µM (active).
`COC(=O)CCCC(=O)O`: the result in test [1], in [5], in test [11] and in [15] was inactive. Further, the Potency entry in test [2], in [3], in [4], in test [6], in test [7] and in test [8] was “inactive” in each case. The Potency entry (in test [9]; in test [12]; in test [13]; in test [14]; in the test with Aromatase (Homo sapiens)) was “inactive” each time.
As for `CC(C)COC(=O)c1ccccc1O`, the call in test [1], in [5], in [11] and in [15] was inactive. For the same compound, the Potency result in [2], in test [4], in [6], in test [8], in test [9] and in test [10] was “inactive” in each case. In addition, the Potency result in [12], in test [13] and in test [14] was “inactive” throughout. The Potency in [3] is 24.3 µM (active).
As for `COCCOC(=O)CC#N`, the compound was classed as inactive in test [1], in test [5], in test [11] and in test [15]. The Potency entry in test [2], in test [3], in test [4], in test [6], in test [8] and in test [9] was “inactive” each time. The Potency result (in test [10]; in [12]; in [13]; in [14]; with Aromatase (Homo sapiens)) was “inactive” in each case.
On to `CCCCCCCCCCCCCCCCCCOCC(O)CO` (centres undefined), for which the compound was called inactive in test [1], in test [5], in [11] and in test [15]. The Potency result in test [2], in test [3], in test [4], in [6], in test [7] and in test [13] was “inactive” in each case. Moreover, the Potency entry with Aromatase (Homo sapiens) is “inactive”.
`Cn1cnc2c(=O)[nH]c(N)nc21`: the result in [1], in test [5] and in test [15] was inactive. The Potency result in [2], in [3], in test [6], in test [7], in test [8] and in [9] was “inactive” each time. Moreover, the Potency entry with Aromatase (Homo sapiens) is “inactive”. In test [4], the Potency was 61.3 µM (active).
In the case of `CCCc1ccccc1O`, the result in test [1], in test [5], in test [11] and in test [15] was inactive. For the same compound, the Potency result in test [2], in [3], in [4], in [6], in [7] and in [8] was “inactive” each time. Also, the Potency result (in test [9]; with Aromatase (Homo sapiens)) was “inactive” throughout.
Turning to `Nc1nc(F)nc2c1ncn2[C@@H]1O[C@H](CO)[C@@H](O)[C@@H]1O`, the outcome in test [1], in test [5], in test [11] and in [15] was inactive. For the same compound, the Potency in test [2] was 841 nM (active) and 1.68 µM (active); in test [3], 596 nM (active) and 1.88 µM (active); in [4] it was 1.33 µM (active) and 2.66 µM (active); in [8], 18.8 µM (active). The Potency entry in test [6], in [9], in [10], in test [12], in [13] and in test [14] was “inactive” in each case. The Potency entry with Aromatase (Homo sapiens) is “inactive”.
For the compound `OCCCCCCO`, the compound was classed as inactive in test [1], in [5], in [11] and in test [15]. In addition, the Potency result in [2], in test [3], in [4], in test [6], in test [7] and in test [8] was “inactive” throughout. The Potency entry (in test [9]; with Aromatase (Homo sapiens)) was “inactive” throughout.
As to `COc1cccc(OC)c1`, the compound was called inactive in test [1], in [5], in test [11] and in test [15]. The Potency entry in [2], in [3], in test [4], in [6], in test [7] and in [8] was “inactive” in each case. Further, the Potency result (in test [9]; with Aromatase (Homo sapiens)) was “inactive” each time.
Take `COc1cc(O)cc(O)c1`: the result in test [1], in test [5], in test [11] and in [15] was inactive. For the same compound, the Potency entry in test [2], in test [3], in test [4], in [6], in test [7] and in test [8] was “inactive” each time. The Potency entry (in test [9]; in test [14]; in the test with Aromatase (Homo sapiens)) was “inactive” each time.
For `CCC(=O)c1cccc(Cl)c1`, the outcome in test [1], in test [5], in [11] and in test [15] was inactive. Further, the Potency result in test [2], in test [3], in test [4], in test [6], in test [8] and in test [9] was “inactive” in each case. The Potency result in the test with Aromatase (Homo sapiens) was “inactive”.
As to `CCCCCCCCCCCCCCC`, the compound was classed as inactive in test [1], in test [5] and in [15]. The Potency entry in test [2], in [3], in test [4], in test [6], in test [7] and in test [8] was “inactive” in each case. The Potency result in test [9] is “inactive”.
With `N#CCc1ccccc1[N+](=O)[O-]`, the call in [1], in test [5], in test [11] and in test [15] was inactive. Also, the Potency entry in test [2], in test [3], in [4], in test [6], in [7] and in test [8] was “inactive” each time. In addition, the Potency result (in [9]; in the test with Aromatase (Homo sapiens)) was “inactive” in each case.
